For 13 compounds, outcome and AC50 results are on record in PubChem BioAssay (EPA / NIEHS).

The target in assay [1] is human RAR-related Orphan Receptor gamma (RORg), RORC (gene 6097) (UniProt P51449). Kind of assay: ATG_RORg_TRANS: Attagene TRANS-FACTORIAL HepG2 Assay for human RAR-related Orphan Receptor gamma (RORg) (AID 2283011; active means hit-call score of the fitted dose curve at least 0.9, where 1 is the maximum). In outline: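 Readout: reporter transcript induction (RT-PCR, fluorescent primer extension, capillary electrophoresis) after 24 h compound exposure of transiently transfected HepG2 cells carrying a RORg-Gal4 chimera and GAL4-UAS reporters; DMSO served as baseline, with increasing signal fitted.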
Sequence of human RAR-related Orphan Receptor gamma (RORg), RORC (gene 6097) (P51449 whole entry, looked up, the tested form may be a part): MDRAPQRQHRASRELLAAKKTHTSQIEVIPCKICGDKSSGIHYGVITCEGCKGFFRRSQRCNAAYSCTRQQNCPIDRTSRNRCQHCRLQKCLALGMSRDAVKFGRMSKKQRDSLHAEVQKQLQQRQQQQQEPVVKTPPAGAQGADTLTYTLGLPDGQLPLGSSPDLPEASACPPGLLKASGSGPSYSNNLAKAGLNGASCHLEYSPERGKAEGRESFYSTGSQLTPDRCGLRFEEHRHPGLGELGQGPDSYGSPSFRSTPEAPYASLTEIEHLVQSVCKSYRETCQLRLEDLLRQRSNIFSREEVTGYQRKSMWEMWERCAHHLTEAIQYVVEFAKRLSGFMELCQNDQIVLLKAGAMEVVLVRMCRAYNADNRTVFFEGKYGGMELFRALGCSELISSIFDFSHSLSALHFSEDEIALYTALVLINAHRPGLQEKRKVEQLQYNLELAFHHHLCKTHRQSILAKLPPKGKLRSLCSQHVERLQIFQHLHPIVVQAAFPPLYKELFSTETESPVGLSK

Assay [2] deals with human Retinoid X Receptor beta (RXRb), RXRB (gene 6257) (UniProt P28702). Kind of assay: ATG_RXRb_TRANS: Attagene TRANS-FACTORIAL HepG2 Assay for human Retinoid X Receptor beta (RXRb) (AID 2283013; active means hit-call score of the fitted dose curve at least 0.9, where 1 is the maximum). In outline:
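HepG2 cells were transiently transfected with multiplexed GAL4-UAS reporters and a chimeric RXRb-Gal4 construct, then exposed for 24 h. Reporter mRNA was quantified by RT-PCR, FAM labeling, HpaI digestion and capillary electrophoresis; gain of signal was scored against DMSO.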

Assay [3] addresses human Thyroid Receptor alpha (THRa1), THRA (gene 7067) (UniProt P10827). Kind of assay: ATG_THRa1_TRANS: Attagene TRANS-FACTORIAL HepG2 Assay for human Thyroid Receptor alpha (THRa1) (AID 2283014; active means hit-call score of the fitted dose curve at least 0.9, where 1 is the maximum). In outline: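 HepG2 cells transiently transfected with multiplexed GAL4-UAS reporter units for exogenous chimeric THRa1-Gal4; reporter mRNA measured 24 h after dosing by RT-PCR, 6-FAM labelling, HpaI digestion and capillary electrophoresis. Gain-of-signal fitted versus DMSO baseline.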

Read-out in assay [4]: E-selectin (Homo sapiens) (UniProt P16581)
Kind of assay: BSK_3C_Eselectin: BioMAP Diversity Plus: 3C Assay for Eselectin Biomarker Activity (AID 2283015). The note with it: primary human endothelial cells (HUVEC); actives raise or lower the signal. In outline:
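Primary human umbilical vein endothelial cells (3C system) were dosed with chemical and cell-surface E-selectin measured by ELISA 24 h later. Bidirectional curve fitting used DMSO as negative control and baseline.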

Read-out in assay [5]: Interleukin-1 alpha (IL1a), IL1A (gene 3552)
Put plainly: BSK_BE3C_IL1a: BioMAP Diversity Plus: BE3C Assay for Interleukin-1 alpha (IL1a) Biomarker Activity (AID 2283016). The note with it: primary human bronchial epithelial cells; actives raise or lower the signal. In outline: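 Human primary bronchial epithelial cells, 24 h chemical exposure; IL-1a quantified by ELISA, fitted bidirectionally against DMSO. Cytotoxicity assessed in parallel by SRB total-protein staining at the time of measurement.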

Read-out in assay [6]: Monocyte Chemoattractant Protein-1 (MCP1), CCL2 (gene 6347)
Put plainly: BSK_4H_MCP1: BioMAP Diversity Plus: 4H Assay for Monocyte Chemoattractant Protein-1 (MCP1) Biomarker Activity (AID 2283018). The conditions noted are these: primary human endothelial cells (HUVEC); actives raise or lower the signal. In outline: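 Human umbilical vein endothelial cells (4H system) exposed to chemicals for 24 h in 96-well format. MCP-1 measured by ELISA; bidirectional fitting against DMSO, with SRB total-protein staining in parallel cultures for cytotoxicity.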

Read-out in assay [7]: Human Leukocyte Antigen - DR isotype (HLADR), HLA-DRA (gene 3122)
Kind of assay: BSK_3C_HLADR: BioMAP Diversity Plus: 3C Assay for Human Leukocyte Antigen - DR isotype (HLADR) Biomarker Activity (AID 2283019). The note with it: primary human endothelial cells (HUVEC); actives raise or lower the signal. The method, boiled down: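 Primary human umbilical vein endothelial cells (3C system) were dosed with compound and cell-surface HLA-DR was quantified by ELISA at 24 h. Activity was fitted bidirectionally against DMSO as negative control and baseline.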

Read-out in assay [8]: Interleukin-8 (IL8), CXCL8 (gene 3576)
Kind of assay: BSK_3C_IL8: BioMAP Diversity Plus: 3C Assay for Interleukin-8 (IL8) Biomarker Activity (AID 2283020). The conditions noted are these: primary human endothelial cells (HUVEC); actives raise or lower the signal. The method, boiled down:
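Primary human umbilical vein endothelial cells were dosed for 24 h. IL-8 was quantified by ELISA and fitted bidirectionally against DMSO. Cytotoxicity was assessed in parallel cultures by SRB staining at 560 nm.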

Read-out in assay [9]: Monokine induced gamma interferon (MIG), CXCL9 (gene 4283)
Kind of assay: BSK_3C_MIG: BioMAP Diversity Plus: 3C Assay for Monokine induced gamma interferon (MIG) Biomarker Activity (AID 2283021).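 On AC50: MIG protein level measured by immunoassay in the treated endothelial cultures.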 The conditions noted are these: primary human endothelial cells (HUVEC); actives raise or lower the signal. The method, boiled down:
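HUVEC primary endothelial cultures dosed with chemical; MIG quantified by ELISA at 24 h. Data fitted bidirectionally against DMSO control, with parallel SRB total-protein staining for cytotoxicity.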

The target of assay [10] is human Vitamin D Receptor (VDR), VDR (gene 7421) (UniProt P11473). Put plainly: ATG_VDR_TRANS: Attagene TRANS-FACTORIAL HepG2 Assay for human Vitamin D Receptor (VDR) (AID 2283022; active means hit-call score of the fitted dose curve at least 0.9, where 1 is the maximum). The method, boiled down: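 HepG2 cells were transiently transfected with multiple GAL4-UAS reporter units, so signal reflects exogenous chimeric receptor-Gal4 activity. After 24 h compound exposure, reporter mRNA was measured by RT-PCR, fluorescent labelling and capillary electrophoresis, fitted for gain of signal versus DMSO.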
Sequence of human Vitamin D Receptor (VDR), VDR (gene 7421) (P11473 whole entry, looked up, the tested form may be a part): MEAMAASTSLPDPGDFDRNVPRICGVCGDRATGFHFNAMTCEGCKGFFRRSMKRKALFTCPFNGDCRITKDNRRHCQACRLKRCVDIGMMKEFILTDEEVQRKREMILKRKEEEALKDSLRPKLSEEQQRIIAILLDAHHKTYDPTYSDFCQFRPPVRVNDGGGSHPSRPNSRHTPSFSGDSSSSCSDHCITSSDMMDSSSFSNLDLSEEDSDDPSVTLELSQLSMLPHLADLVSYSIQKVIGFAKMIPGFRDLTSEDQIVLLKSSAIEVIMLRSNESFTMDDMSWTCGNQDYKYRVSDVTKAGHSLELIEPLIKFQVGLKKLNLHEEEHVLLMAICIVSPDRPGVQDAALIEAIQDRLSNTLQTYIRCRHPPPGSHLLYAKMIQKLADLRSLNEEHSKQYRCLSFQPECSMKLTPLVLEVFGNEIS

The nature of assay [11]: BSK_3C_SRB: Viability Assessment in the BioMAP Diversity Plus: 3C Assay (AID 2283023).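 Further: fitted both ways against DMSO so a hit may be signal rise or drop.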 The note with it: primary human endothelial cells (HUVEC). The method, boiled down:
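Primary human umbilical vein endothelial cells in the 3C system were read 24 h after compound dosing. Total protein was stained with 0.1% sulforhodamine B after 10% TCA fixation and read at 560 nm, with bidirectional fitting against DMSO as baseline.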

Read-out in assay [12]: Matrix Metallopeptidase 1 (MMP1), MMP1 (gene 4312)
Put plainly: BSK_BE3C_MMP1: BioMAP Diversity Plus: BE3C Assay for Matrix Metallopeptidase 1 (MMP1) Biomarker Activity (AID 2283024). The conditions noted are these: primary human bronchial epithelial cells; actives raise or lower the signal. In outline: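 Human primary bronchial epithelial cells (BE3C system) dosed for 24 h; MMP-1 quantified by ELISA. Bidirectional fit against DMSO; cytotoxicity tracked in parallel cultures by SRB total-protein staining.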

The nature of assay [13]: BSK_3C_Vis: BioMAP Diversity Plus: 3C Assay for Morphology Visualization (AID 2283025).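 Further: fitted both ways so gain or loss versus DMSO counts.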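 On AC50: light microscopy image of cell morphology used as background control.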 The conditions noted are these: primary human endothelial cells (HUVEC). The method, boiled down: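 Human umbilical vein endothelial cell morphology was inspected by light microscopy 24 h after chemical dosing; scored bidirectionally relative to DMSO.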
Read-out in assay [14]: Pselectin, SELP (gene 6403)
Put plainly: BSK_4H_Pselectin: BioMAP Diversity Plus: 4H Assay for Pselectin Biomarker Activity (AID 2283026). The note with it: primary human endothelial cells (HUVEC); actives raise or lower the signal. In outline:
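Primary human umbilical vein endothelial cells were treated 24 h, and cell-surface P-selectin was then quantified by ELISA. Bidirectional fit versus DMSO; cytotoxicity checked in parallel cultures by SRB total-protein staining.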

The nature of assay [15]: BSK_4H_SRB: Viability Assessment in the BioMAP Diversity Plus: 4H Assay (AID 2283027).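 Further: cells exposed to compound for 24 h before staining.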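 On AC50: curves fitted both ways versus DMSO so AC50 may be loss or gain.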 The conditions noted are these: primary human endothelial cells (HUVEC). In outline: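 Absorbance at 560 nm of SRB-stained total protein served as the viability read-out in confluent primary human umbilical vein endothelium 24 h after chemical treatment. Curves were fitted bidirectionally against DMSO as negative control.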

Assay [16] is described as follows: BSK_BE3C_SRB: Viability Assessment in the BioMAP Diversity Plus: BE3C Assay (AID 2283028).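 On AC50: fitted both ways so AC50 may mark signal gain or loss versus DMSO.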 The note with it: primary human bronchial epithelial cells. The method, boiled down:
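Human primary bronchial epithelial cells were exposed to test chemicals for 24 h. Total protein in parallel cultures was then measured by staining with 0.1% sulforhodamine B after 10% TCA fixation, with absorbance read at 560 nm. Activity was fitted bidirectionally against DMSO.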

Read-out in assay [17]: Thrombomodulin, THBD (gene 7056)
Kind of assay: BSK_3C_Thrombomodulin: BioMAP Diversity Plus: 3C Assay for Thrombomodulin Biomarker Activity (AID 2283029). The conditions noted are these: primary human endothelial cells (HUVEC); actives raise or lower the signal. The method, boiled down: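 Human umbilical vein endothelial cells were exposed to chemicals for 24 h; cell-surface thrombomodulin quantified by ELISA, with bidirectional fitting against DMSO baseline.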

Read-out in assay [18]: Urokinase-type plasminogen activator receptor (uPAR), PLAUR (gene 5329)
Kind of assay: BSK_4H_uPAR: BioMAP Diversity Plus: 4H Assay for Urokinase-type plasminogen activator receptor (uPAR) Biomarker Activity (AID 2283030). The conditions noted are these: primary human endothelial cells (HUVEC); actives raise or lower the signal. In outline:
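Primary human umbilical vein endothelial cells were exposed to chemical for 24 h before cell-surface uPAR was quantified by ELISA. Activity was fitted bidirectionally against the DMSO negative control baseline.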

For assay [19], the target named is Retinoic acid receptor RXR-alpha (Homo sapiens) (UniProt P19793). Put plainly: ATG_RXRa_TRANS: Attagene TRANS-FACTORIAL HepG2 Assay for human Retinoid X Receptor alpha (RXRa) (AID 2283012; active means hit-call score of the fitted dose curve at least 0.9, where 1 is the maximum). In outline:
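HepG2 cells transiently transfected with GAL4-UAS reporter units and chimeric RXRa-Gal4 protein, treated 24 h. Reporter mRNA measured by RT-PCR, fluorescent labelling, HpaI digestion and capillary electrophoresis. Induction fitted against DMSO.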

Read-out in assay [20]: Monocyte Chemoattractant Protein-1 (MCP1), CCL2 (gene 6347)
Kind of assay: BSK_3C_MCP1: BioMAP Diversity Plus: 3C Assay for Monocyte Chemoattractant Protein-1 (MCP1) Biomarker Activity (AID 2283017). The conditions noted are these: primary human endothelial cells (HUVEC); actives raise or lower the signal. The method, boiled down:
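Primary human umbilical vein endothelial cells (3C system) were exposed to test chemical for 24 h, after which MCP-1 was quantified by ELISA. Activity was fitted bidirectionally against DMSO as negative control and baseline.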

SMILES strings stand for the structures. Results filed as inconclusive are left out. Active and inactive are the calls of the source. How the source made its calls, unless noted: active means hit-call score of the fitted dose curve at least 0.9, where 1 is the maximum; inactive means score below 0.9.

Sequence of human Thyroid Receptor alpha (THRa1), THRA (gene 7067) (P10827 whole entry, looked up, the tested form may be a part): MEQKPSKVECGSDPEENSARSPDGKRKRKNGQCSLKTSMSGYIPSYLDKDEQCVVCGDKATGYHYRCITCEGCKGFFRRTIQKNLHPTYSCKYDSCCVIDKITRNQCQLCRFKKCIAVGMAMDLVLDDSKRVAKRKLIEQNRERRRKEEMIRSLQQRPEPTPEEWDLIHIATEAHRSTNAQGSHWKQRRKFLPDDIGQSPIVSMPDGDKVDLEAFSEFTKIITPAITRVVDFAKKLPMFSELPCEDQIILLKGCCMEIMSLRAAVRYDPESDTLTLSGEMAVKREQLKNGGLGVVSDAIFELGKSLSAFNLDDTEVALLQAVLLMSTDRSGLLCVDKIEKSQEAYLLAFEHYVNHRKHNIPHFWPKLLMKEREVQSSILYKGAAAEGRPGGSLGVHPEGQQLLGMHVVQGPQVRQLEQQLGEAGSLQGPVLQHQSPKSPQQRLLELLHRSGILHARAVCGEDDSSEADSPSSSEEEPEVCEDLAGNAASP
Sequence of E-selectin (Homo sapiens) (P16581 whole entry, looked up): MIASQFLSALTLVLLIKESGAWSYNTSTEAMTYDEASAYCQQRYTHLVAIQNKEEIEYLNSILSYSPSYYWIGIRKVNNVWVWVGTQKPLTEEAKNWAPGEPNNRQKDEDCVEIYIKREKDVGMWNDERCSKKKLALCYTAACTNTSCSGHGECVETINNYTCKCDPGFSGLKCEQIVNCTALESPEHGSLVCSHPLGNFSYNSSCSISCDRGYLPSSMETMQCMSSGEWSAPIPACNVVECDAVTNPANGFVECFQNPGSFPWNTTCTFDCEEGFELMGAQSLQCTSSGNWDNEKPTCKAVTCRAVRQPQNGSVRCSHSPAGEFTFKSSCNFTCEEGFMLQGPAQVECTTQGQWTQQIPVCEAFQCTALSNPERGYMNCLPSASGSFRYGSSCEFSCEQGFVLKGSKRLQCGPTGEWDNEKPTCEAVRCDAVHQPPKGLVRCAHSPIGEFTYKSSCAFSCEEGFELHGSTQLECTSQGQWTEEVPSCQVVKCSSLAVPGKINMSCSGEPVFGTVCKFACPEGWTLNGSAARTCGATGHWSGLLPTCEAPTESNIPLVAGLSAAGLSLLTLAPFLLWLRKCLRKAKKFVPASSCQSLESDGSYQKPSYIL
Sequence of Retinoic acid receptor RXR-alpha (Homo sapiens) (P19793 whole entry, looked up, the tested form may be a part): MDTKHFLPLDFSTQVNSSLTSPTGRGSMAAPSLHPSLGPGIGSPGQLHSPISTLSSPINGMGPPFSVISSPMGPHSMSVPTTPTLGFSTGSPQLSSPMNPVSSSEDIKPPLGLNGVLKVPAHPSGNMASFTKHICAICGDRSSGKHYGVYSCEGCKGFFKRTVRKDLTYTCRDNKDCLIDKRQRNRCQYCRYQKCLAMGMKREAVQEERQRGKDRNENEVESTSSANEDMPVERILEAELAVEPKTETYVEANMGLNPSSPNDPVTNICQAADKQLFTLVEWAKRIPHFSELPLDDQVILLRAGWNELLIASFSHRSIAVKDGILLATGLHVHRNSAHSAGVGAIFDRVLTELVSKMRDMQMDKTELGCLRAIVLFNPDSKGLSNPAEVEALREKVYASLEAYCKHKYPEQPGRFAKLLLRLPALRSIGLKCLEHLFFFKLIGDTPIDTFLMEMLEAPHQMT
Sequence of human Retinoid X Receptor beta (RXRb), RXRB (gene 6257) (P28702 whole entry, looked up, the tested form may be a part): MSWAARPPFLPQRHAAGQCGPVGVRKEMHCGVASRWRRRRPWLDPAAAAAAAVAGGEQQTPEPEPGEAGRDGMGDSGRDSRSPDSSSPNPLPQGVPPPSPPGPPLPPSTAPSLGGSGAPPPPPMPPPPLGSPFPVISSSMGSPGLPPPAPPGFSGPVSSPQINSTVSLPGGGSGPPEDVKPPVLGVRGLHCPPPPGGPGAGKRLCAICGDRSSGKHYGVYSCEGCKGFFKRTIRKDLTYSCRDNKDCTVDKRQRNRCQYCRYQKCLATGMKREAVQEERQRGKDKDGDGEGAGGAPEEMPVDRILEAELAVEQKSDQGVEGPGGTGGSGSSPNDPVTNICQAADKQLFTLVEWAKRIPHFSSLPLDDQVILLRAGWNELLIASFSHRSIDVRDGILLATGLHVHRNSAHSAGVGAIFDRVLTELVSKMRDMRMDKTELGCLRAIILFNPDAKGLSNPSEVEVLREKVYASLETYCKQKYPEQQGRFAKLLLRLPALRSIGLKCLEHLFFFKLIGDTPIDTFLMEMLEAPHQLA

`O=C1C=CC(=O)c2ccccc21`: the compound was classed as inactive in [1], in assay [2], in [3], in assay [10] and in assay [17]. Besides, the AC50 (commonly the midpoint of the concentration-response curve, whichever way the signal moves) was 4.15 µM (active) in [4]; 3.75 µM (active) in assay [5]; 1.45 µM (active) in [6]; 2.14 µM (active) in assay [7]; 5.23 µM (active) in [8]; 6.7 µM (active) in assay [9]. Besides, the AC50 in assay [11] is 4.92 µM (active); in assay [12] it was 5.57 µM (active); in [13], 4.06 µM (active); in [14], 1.62 µM (active); in assay [15] it was 2.55 µM (active); in [16], 3.8 µM (active). Besides, in assay [18], the AC50 is 1.99 µM (active).

For `BrCc1ccc(Br)cc1`, the outcome in [1], in assay [19] and in [10] was inactive.

For the compound `c1ccc2sc(SNC3CCCCC3)nc2c1`, the compound was called inactive in [1], in assay [2], in assay [3], in assay [4], in assay [5] and in assay [6]. Moreover, the outcome in [8], in assay [9], in [10], in assay [11], in [12] and in assay [13] was inactive. In addition, the result in assay [14], in [15], in assay [16], in assay [17] and in assay [18] was inactive.

As to `CCOC(=O)C(SP(=S)(OC)OC)c1ccccc1` (stereo not drawn), the compound was classed as inactive in assay [1], in [4], in assay [5], in assay [8], in assay [9] and in assay [12]. The outcome in [16] and in [17] was inactive. Moreover, the AC50 was 32.2 µM (active) in assay [2]; 3.97 µM (active) in assay [6]; 32.6 µM (active) in [11]; 37.5 µM (active) in [13]; 20 µM (active) in [14]; 29.5 µM (active) in [15]. In addition, the AC50 in assay [18] is 20 µM (active).

In the case of `Nc1ccc(Br)cc1`, the compound was called inactive in assay [1], in assay [2] and in assay [3].

As for `BrCCCCBr`, the call in [1], in [2] and in assay [3] was inactive.

On to `COC(F)(C(F)(F)C(F)(F)F)C(F)(C(F)(F)F)C(F)(F)F` (stereo not drawn), for which the outcome in assay [1], in [2] and in [10] was inactive.

With `Nc1nc(=S)[nH][nH]1`, in [1], the compound was called inactive. Besides, the AC50 in assay [2] is 164 µM (active).

With `CCCCOC(C)=O`, the result in assay [1], in assay [19] and in assay [3] was inactive.

Consider `O=C/C(Cl)=C(/Cl)C(=O)O`, for which the result in [1] and in [2] was inactive.

On to `CCOP(=S)(OCC)SCSc1cc(Cl)ccc1Cl`, for which the compound was called inactive in assay [1], in assay [3] and in assay [10]. The AC50 in assay [2] is 25.5 µM (active).

On to `Oc1cccc(-c2ccccc2)c1`, for which the result in [1], in [3], in assay [5], in [8], in assay [9] and in [12] was inactive. The result in assay [14], in assay [16], in [17] and in assay [18] was inactive. Also, the AC50 in [2] was 36.6 µM (active); in [4] it was 32 µM (active); in [6], 20 µM (active); in assay [7], 32.9 µM (active); in assay [11], 20 µM (active); in assay [13], 38.9 µM (active). Besides, the AC50 in assay [15] was 20 µM (active).

Regarding `CCCCN(CCCC)C(=S)[S-].CCCCN(CCCC)C(=S)[S-].[Ni+2]`, the result in assay [1], in assay [2], in assay [3], in assay [4], in assay [5] and in [20] was inactive. Also, the result in assay [6], in assay [8], in assay [9], in assay [10], in assay [11] and in assay [12] was inactive. The outcome in assay [13], in assay [14], in assay [15], in assay [16], in [17] and in assay [18] was inactive.
